The text below walks through data of PMC5540273 (PLoS ONE, 2017).
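Note: KINOMEscan kinase panel screen.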

The test system of this test is T1, SNARK.
T1 construct: gene NUAK2
As to conditions: concentration: 1 μM, replicates: in singlicate; n = 1.
Take `COc1cc(Nc2nccc(N3CCC(NC(=O)c4cccc(NC(C)=O)c4)C3)n2)cc(OC)c1OC` (stereo not shown) [GSK1379754]: the “%Inh” value was found to be 57%.

On to `CN1c2ccc(NCc3ccc(F)cc3)cc2-c2c(cnn2C)S1(=O)=O`, for which the “%Inh” value is recorded as 0%.

As to `Cc1nnc(-c2ccc3ncc(-c4ccc(S(C)=O)cc4)n3c2)o1` (stereo not shown), the “%Inh” value worked out at 0%.

For `O=C(NCCCN1CCOCC1)c1cccc(Nc2nccc(Nc3ccc(Oc4ccccc4)cc3)n2)c1` [GW663929], the “%Inh” value was found to be 22%.

`Cc1cccc(Cn2ccn3c(=O)cc(N4CCOCC4)nc23)c1` [GSK2297542]: the “%Inh” value is listed as 3%.

`Nc1nc(-c2ccc3c(N)n[nH]c3c2)cc(N2CCCC2)n1` [GSK2227430]: the “%Inh” value worked out at 3%.

On to `Fc1ccc(-c2ncn(CCCN3CCOCC3)c2-c2cccnc2)cc1` [SB-211743], for which the “%Inh” value is listed as 0%.

Regarding `O=C(NOCC1CC1)c1ccc(F)c(F)c1Nc1ccc(I)cc1Cl`, the “%Inh” value turned out to be 0%.

Regarding `NS(=O)(=O)c1cccc(-c2ccc3ncc(N4CCOCC4)nc3c2)c1` [GSK1535721], the “%Inh” value is 1%.

`Cn1ccc2ncnc(Oc3ccc(NC(=O)Nc4ccncc4)c(Cl)c3)c21`: the “%Inh” value amounted to 0%.

Take `NS(=O)(=O)c1cccc(-c2ccc3nccc(-c4cccc(S(N)(=O)=O)c4)c3c2)c1` [GW867253]: the “%Inh” value is reported as 0%.

Consider `CCc1nc(-c2cccc(C)c2)c(-c2ccnc(NCc3ccccc3)c2)s1`, for which the “%Inh” value is 0%.

In the case of `O=C(Nc1cccc(-c2nn3ncccc3c2-c2ccnc(Nc3cccc(C(F)(F)F)c3)n2)c1)c1c(F)cccc1F` [GSK299495], the “%Inh” value is 0%.
